SMILES strings stand for the structures. Several values for one entry are separate records, joined by “and”; a condition that tells them apart may be missing. Equal entries are not always repeated.

This experiment concerns HL-1. The experiment can be described thus: cardiomyocyte survival under oxidative or metabolic stress – cell-based, panel, H9c2 and HL-1, ATP luminescence, set 2, SAR follow-up (AID 651871).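 Also: cells exposed to stressor for 2 h before ATP readout; reference of the scale not given here.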 Particulars: H9c2/HL-1 cardiomyocytes, 2-deoxyglucose stress, with 2-deoxyglucose, run 3, at 79 µM (top of the series).
Regarding `CCOC(=O)c1cccc(NC(=O)CNC(=O)c2cc(-c3cc(OC)c(OC)c(OC)c3)nc3ccccc23)c1`, the activity (protection/inhibition) is 95.7%.
For the molecule `COc1ccc2c(c1OC)C(=O)N1c3ccccc3C(=O)N(Cc3cccc(Cl)c3Cl)C21` (stereo not drawn), the activity (protection/inhibition) was 35.1% and -7.14%.
As for `COc1ccc2nc(-c3cc(OC)c(OC)c(OC)c3)cc(C(=O)NCC(=O)Nc3ccc(C(C)=O)cc3)c2c1`, the activity (protection/inhibition) came out at 38.8%.
